The list is not random: actives were taken first. Their share in the collection is about 10%.
3T3 cytotox = Cytotoxic Profiling in NIH 3T3 Cell Line of Diverse Libraries Using Quantitative High-Throughput Screening; NIH 3T3 viability, CellTiter-Glo ATP luminescence, 48-72 h; Potency, µM (doses to about 96.7 µM), usual class: inhibitors; 94,000 tested, 4.3% active; also: nearly all actives have a fitted effect of over 55% in size
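Luminescent ATP readout (CellTiter-Glo, 10 min RT) after 48 or 72 hr compound exposure of NIH 3T3 cells seeded at 400 cells/well in 1536-well format; quantitative HTS.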
FLuc inh = Firefly luciferase inhibition profiling of diverse chemical library using quantitative high-throughput screening; purified P. pyralis luciferase, luminescence, biochemical; Luciferin 4-monooxygenase (Photinus pyralis), P08659; 76,000 tested, 2.5% active; Potency, µM (titrated, usually from 115 µM), usual class: inhibitors; also: nearly all actives have a fitted effect of over 65% in size
Target sequence (P08659 whole entry, looked up): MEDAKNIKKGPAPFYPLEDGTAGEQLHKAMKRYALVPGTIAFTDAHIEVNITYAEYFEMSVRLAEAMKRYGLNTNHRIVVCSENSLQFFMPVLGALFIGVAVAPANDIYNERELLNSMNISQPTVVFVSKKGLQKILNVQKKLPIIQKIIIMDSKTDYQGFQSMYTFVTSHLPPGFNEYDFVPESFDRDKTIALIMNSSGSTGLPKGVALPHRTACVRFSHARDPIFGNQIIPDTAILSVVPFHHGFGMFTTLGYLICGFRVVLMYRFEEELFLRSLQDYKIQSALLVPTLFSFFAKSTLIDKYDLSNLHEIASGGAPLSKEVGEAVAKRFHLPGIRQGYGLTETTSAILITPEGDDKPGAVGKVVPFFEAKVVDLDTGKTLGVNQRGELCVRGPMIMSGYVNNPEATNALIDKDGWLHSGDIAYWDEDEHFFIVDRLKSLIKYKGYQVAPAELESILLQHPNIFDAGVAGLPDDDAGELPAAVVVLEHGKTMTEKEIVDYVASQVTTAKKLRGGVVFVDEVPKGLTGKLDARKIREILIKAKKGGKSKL
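Purified 10nM P. pyralis luciferase with 10uM D-luciferin and 10uM ATP in 50mM Tris acetate pH 7.5, 10mM Mg acetate, 0.01% Tween-20, 0.05% BSA. qHTS titration; luminescence read by CCD imager.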
NPR1 antag = Natriuretic polypeptide receptor (hNpr1) antagonism - Primary qHTS; AID 1347048, 2019; HEK293 hNpr1 GloSensor cGMP, ANP-stimulated luminescence; 76,000 tested, 1.6% active; Potency, µM (series often up to 46.3 µM), actives largely listed as inhibitors; calls by dose curve; also: nearly all actives have a fitted effect of over 60% in size
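Compound pre-incubated 30 min at room temperature on GloSensor-loaded HEK293 cells stably carrying hNpr1 and the pGS-40F cGMP biosensor. Stimulation uses hNppA at 0.1 nM final; luminescence is taken at baseline and 20 min post-agonist.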
GPT2 inh = Primary qHTS assay for inhibitors of Glutamate pyruvate transaminase 2 (GPT2); Alanine aminotransferase 2 (Homo sapiens), Q8TD30; Recombinant GPT2, coupled pyruvate oxidase/HRP Amplex Red fluorescence; Potency, µM (doses to about 57.7 µM), usual class: inhibitors; 100,000 tested, 0.25% active; AID 1671188, 2021; also: nearly all actives have a fitted effect of over 60% in size
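Fluorescence read-out: pyruvate from GPT2 turnover coupled to pyruvate oxidase, HRP and Amplex Red (0.2mM ThPP, 0.2U/mL PO and HRP, 50uM Amplex final). Substrates 250uM a-KG, 2mM L-alanine; enzyme 10ng/uL; 30 min RT.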
HEK293 tox = Cytotoxic Profiling in HEK 293 Cell Line of Diverse Libraries Using Quantitative High-Throughput Screening; 94,000 tested, 6.6% active; Potency, µM (doses to about 115 µM), most hits filed as inhibitors; AID 1345083, 2018; HEK 293 viability, ATP luminescence (CellTiter-Glo), 48-72 h; also: nearly all actives have a fitted effect of over 60% in size
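Cells seeded first (HEK 293, 250 cells/well), then compound added by pintool. Incubation ran 48 or 72 hr at 37 degree Celsius. CellTiter-Glo was added and luminescence imaged after 10 min at room temperature.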
Npr1 antag conf = Natriuretic polypeptide receptor (hNpr1) antagonism - Confirmation | 1,400 tested, 76% active | Potency, µM (doses to about 57.6 µM), hits mostly inhibitors | AID 1347044, 2019 | HEK293 hNpr1 cGMP GloSensor luminescence, ANP-stimulated | shares compounds with NPR1 antag; calls by dose curve; also: nearly all actives have a fitted effect of over 70% in size
Npr2 selectivity = Natriuretic polypeptide receptor (hNpr2) antagonism - Subtype selectivity assay. shares compounds with NPR1 antag. Potency, µM (titrated, usually from 57.6 µM), hits mostly inhibitors. AID 1347046, 2019. 1,400 tested, 67% active. HEK293 hNpr2 GloSensor cGMP luminescence, CNP-stimulated; calls by dose curve; also: nearly all actives have a fitted effect of over 70% in size
FLuc counter = Natriuretic polypeptide receptor (hNpr1) antagonism - Confirmation firefly luciferase (FLuc) inhibition counterscreen. shares compounds with NPR1 antag. purified FLuc enzyme, luminescence, Km substrate. Potency, µM (titrated, usually from 57.6 µM), usual class: inhibitors. 1,400 tested, 0.7% active; also: series mostly up to about 58 µM
GloSensor ctrl = Natriuretic polypeptide receptor (hNpr1) antagonism - Counterscreen GloSensor control cell line | shares compounds with NPR1 antag | HEK293 GloSensor cGMP, SNP-stimulated, luminescence | 1,400 tested, 69% active | Potency, µM (highest dose often 57.6 µM), most hits filed as inhibitors | AID 1347051, 2019; calls by dose curve; also: nearly all actives have a fitted effect of over 70% in size
A number is an active result; 0 = inactive; ? = inconclusive; - = no result shown. Unless noted, calls follow the shape of the dose curve; as a rule, active = well fitted curve in the direction sought with a large enough effect; inconclusive = small, poorly fitted or top-dose-only effect, or another doubt; inactive = no such curve, though single readings can be large; an effect the other way counts as inactive or inconclusive.

SMILES	3T3 cytotox	FLuc inh	NPR1 antag	GPT2 inh	HEK293 tox	Npr1 antag conf	Npr2 selectivity	FLuc counter	GloSensor ctrl
O=C(c1ccn[nH]1)N1CCC(N2C(=O)C3(CCCC3)C2c2ccccc2)CC1 (stereo not given)	0	0	0	0	?	-	-	-	-
COc1ccccc1CN1CCC(O)(c2csc(CN3CCN(c4ccccn4)CC3)n2)CC1	?	0	0	0	?	-	-	-	-
O=C(C1CCN(c2nccc(Nc3ccccc3F)n2)CC1)N1CCCCC1	?	-	-	0	?	-	-	-	-
CC1(COc2ccccc2)COc2ccc(C(=O)N3CCOCC3c3ccncc3)cc2N1 (stereo not given)	?	0	0	0	?	?	?	0	?
COc1ccccc1-c1ccc(CN2CCC(NC(=O)N(C)C)C2)cc1 (stereo not given)	0	-	-	-	?	-	-	-	-
Cc1ccc(C(=O)N2CCN(c3cc(-c4ccccc4)[nH]n3)CC2)c(C)c1	45µM	0	11µM	0	?	24µM	24µM	0	22µM
O=C(NCCN1CCOCC1)c1noc(-c2ccccc2F)n1	0	0	0	0	0	-	-	-	-
C#CCNC(=O)c1nc(-c2cccnc2)c2cnccn12	0	0	0	0	?	-	-	-	-
CCn1nccc1C(=O)N1CCC(CCOc2ccc(F)cc2)C1 (stereo not given)	?	0	13µM	0	35µM	22µM	24µM	0	24µM
Cc1cccc(-n2ncc3c2CCCC3NC(=O)c2c(F)ccc(F)c2F)c1C (stereo not given)	?	0	5.01µM	0	0	10.9µM	10.9µM	0	8.62µM
CC(C)(Oc1ccccc1)C(=O)N1CCC2(CC1)CNC(C(=O)O)C2 (stereo not given)	0	0	0	0	0	-	-	-	-
O=C(NCCN1CCOCC1)c1nc2sccn2c1-c1ccc(F)cc1	0	-	-	0	0	-	-	-	-
COc1ccc(C(=O)N2CCCN(c3cc(-c4ccc(Cl)cc4)[nH]n3)CC2)c(C)c1	?	0	3.55µM	0	50.1µM	9.68µM	10.9µM	0	9.68µM
COc1cccc(-c2cc(C(=O)NCC(F)(F)F)c3cnn(C)c3n2)c1	?	-	-	-	0	-	-	-	-
O=C(NC[C@H]1Cn2c(-c3ccc4c(c3)OCCO4)cnc2CO1)Nc1ccccc1	89µM	0	?	0	100µM	?	?	0	0
COc1ccc(CN2CCc3nc(C(=O)Nc4ccc(Cl)cc4)oc3CC2)cc1OC	?	0	6.31µM	0	?	9.68µM	10.9µM	0	7.69µM
CCc1nc(-c2c3n(c(=O)n(CC(=O)Nc4ccc(C)c(F)c4)c2=O)CCCCC3)no1	0	0	0	0	0	-	-	-	-
FC(F)(F)c1ccc(-c2cnc([C@@H]3COCCN3Cc3ccncc3)[nH]2)cc1	0	0	0	0	?	-	-	-	-
O=C(CN1CCCCCCC1)N1CCn2nc(Cc3ccccc3)cc2C1	?	0	0	0	0	-	-	-	-
O=C(Cc1ccccc1Cl)NCc1nnc2cc(-c3nc(C4CC4)no3)ccn12	0	0	0	0	?	-	-	-	-
COc1ccc(CN2Cc3[nH]cnc3C[C@H]2C(=O)NCc2ccccc2)c2ccccc12	?	0	?	?	89µM	?	?	0	0
CN1c2cc(C(=O)Nc3ccc(C(F)(F)F)cc3)ccc2C(=O)N2CCCCCC21 (stereo not given)	?	?	0	0	?	-	-	-	-
c1ccc(Nc2cc3c(cn2)CN(Cc2c[nH]c4ccccc24)CCN3)cc1	25.1µM	0	?	?	?	11.1µM	6.27µM	0	?
Cc1noc([C@@H]2CNC[C@H]2C(=O)N2CC=C(c3ccccc3)CC2)n1	?	0	0	?	0	-	-	-	-
O=C(NC1CC1)c1ccccc1OCC1CCCN(Cc2cn[nH]c2-c2cccs2)C1 (stereo not given)	?	0	0	0	?	-	-	-	-
SMILES	3T3 cytotox	FLuc inh	NPR1 antag	GPT2 inh	HEK293 tox	Npr1 antag conf	Npr2 selectivity	FLuc counter	GloSensor ctrl
COc1ccc2ccc(OCc3nc(C(=O)N4CCCC(C(N)=O)C4)co3)cc2c1 (stereo not given)	?	0	11µM	0	?	14µM	19µM	0	11µM
CN(C)c1ccc2nnc(-c3cc(C(=O)NCCc4ccccn4)ccn3)n2n1	?	0	0	0	0	-	-	-	-
COc1ccccc1CC(=O)N1CCCc2ncc(C(=O)Nc3cccnc3)cc21	0	0	0	0	?	-	-	-	-
CCNC(=O)Cc1c[nH]c2ncc(-c3ccccc3C)cc12	?	0	18µM	0	?	31µM	31µM	0	28µM
Cc1ccc(CN2C[C@@H](CO)[C@H](c3nc(-c4ccncc4)no3)C2)cc1	?	0	11.2µM	0	?	24.3µM	24.3µM	0	24.3µM
O=C([C@@H]1C[C@H](Oc2cccnc2)CN1C(=O)CN1CCCCCC1)N1CCCC1	0	0	0	0	0	-	-	-	-
CC(=O)c1ccc(NC(=O)N[C@H]2CO[C@H]3[C@@H]2OC[C@@H]3n2nnnc2Oc2ccc(-n3ccnc3)cc2)cc1	0	0	0	0	0	-	-	-	-
O=C1C[C@@H]2CCN(C(=O)COc3ccccc3)C[C@@H]2CCN1Cc1cccnc1	0	0	0	0	0	-	-	-	-
O=C(Nc1cc(F)cc(C(F)(F)F)c1)N1CCCOC(Cn2cccn2)C1 (stereo not given)	?	0	12.6µM	0	?	21.7µM	21.7µM	0	19.3µM
O=C(NCc1ccccc1Cl)c1csc(N2CCN(c3ccc(F)cc3)CC2)n1	?	0	11µM	0	?	22µM	22µM	0	19µM
CC(=O)N1CCN(C[C@@H]2C=C(C)[C@H](Cc3nnc(-c4cncn4C)o3)C[C@H]2C(C)C)CC1	?	0	0	0	?	-	-	-	-

Assay outcomes (PubChem BioAssay)
